Test results as given in PubChem BioAssay.
Activity calls are given as the source filed them. Unless noted, no rule for the calls is given here.

Assays:
[1] = compounds binding Alexa647 anti-His antibody – biochemical, small-molecule microarray, 635 nm fluorescence, artefact control for SMM control protein annotation, primary screen (AID 1128); details: higher = more signal;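 also: score merges feature fluorescence with signal-to-noise for each printed compound spot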
[2] = tested on: Human papillomavirus type 1a E7 protein (residues 1-88); assay: HPV1a E7 small-molecule binders, primary screen, biochemical, small-molecule microarray, residues 1-88, 635 nm (AID 1129); details: small-molecule microarray binding, fluorescence 635 nm; higher = more signal
[3] = biological target: Focal adhesion kinase 1 (Homo sapiens) (UniProt Q05397); assay: PTK2 protein binding on printed compound slides – biochemical, small-molecule microarray, 635/667 nm fluorescence, BSA, DTT, primary screen (AID 1130); details: 635 nm fluorescence, higher = more signal;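 also: composite of spot emission at 667 nm and signal to noise over triplicate slides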
Focal adhesion kinase 1 (Homo sapiens), sequence (Q05397 whole entry, looked up): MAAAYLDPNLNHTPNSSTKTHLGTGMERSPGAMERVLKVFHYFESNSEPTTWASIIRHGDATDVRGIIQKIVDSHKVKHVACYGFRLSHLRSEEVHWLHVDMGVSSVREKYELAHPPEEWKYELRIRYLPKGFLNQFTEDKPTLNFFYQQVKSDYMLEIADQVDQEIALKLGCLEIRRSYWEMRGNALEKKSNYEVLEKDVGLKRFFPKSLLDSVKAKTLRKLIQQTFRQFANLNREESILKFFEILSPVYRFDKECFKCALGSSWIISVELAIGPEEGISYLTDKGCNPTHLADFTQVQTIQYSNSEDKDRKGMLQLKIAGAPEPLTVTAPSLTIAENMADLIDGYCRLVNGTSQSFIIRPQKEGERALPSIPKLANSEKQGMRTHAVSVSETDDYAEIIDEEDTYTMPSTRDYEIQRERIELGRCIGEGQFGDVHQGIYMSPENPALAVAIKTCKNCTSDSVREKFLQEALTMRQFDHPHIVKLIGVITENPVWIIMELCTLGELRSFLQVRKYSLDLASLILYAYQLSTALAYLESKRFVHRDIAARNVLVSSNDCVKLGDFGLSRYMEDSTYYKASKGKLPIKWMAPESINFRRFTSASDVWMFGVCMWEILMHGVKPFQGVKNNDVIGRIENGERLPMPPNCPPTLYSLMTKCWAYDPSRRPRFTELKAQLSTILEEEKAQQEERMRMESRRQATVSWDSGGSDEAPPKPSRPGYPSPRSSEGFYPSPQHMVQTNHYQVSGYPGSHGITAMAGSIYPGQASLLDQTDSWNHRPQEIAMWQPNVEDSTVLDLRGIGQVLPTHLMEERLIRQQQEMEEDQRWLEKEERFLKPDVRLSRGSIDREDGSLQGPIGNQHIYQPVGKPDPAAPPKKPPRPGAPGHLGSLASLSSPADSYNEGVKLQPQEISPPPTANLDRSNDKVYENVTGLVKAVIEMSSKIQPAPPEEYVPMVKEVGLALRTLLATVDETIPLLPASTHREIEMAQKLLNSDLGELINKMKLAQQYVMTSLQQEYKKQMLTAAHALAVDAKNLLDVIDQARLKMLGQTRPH

[4] = tested on: Fibrinogen (Alexa647-labelled); assay: Alexa647-fibrinogen binding to printed small molecules – biochemical, small-molecule microarray, 635/667 nm fluorescence, artefact control for SMM control-protein annotation, profiling panel (AID 1131); details: fibrinogen-A647 binding fluorescence, higher = more signal;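 also: z-score merges 667 nm fluorescence with per-spot signal-to-noise over triplicate slides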
[5] = biological target: Follistatin (Homo sapiens) (UniProt P19883); assay: FST protein binding to printed compounds – biochemical, small-molecule microarray, 635/667 nm fluorescence, primary screen (AID 1132); details: 635 nm fluorescence, higher = more signal
Follistatin (Homo sapiens), sequence (P19883 whole entry, looked up): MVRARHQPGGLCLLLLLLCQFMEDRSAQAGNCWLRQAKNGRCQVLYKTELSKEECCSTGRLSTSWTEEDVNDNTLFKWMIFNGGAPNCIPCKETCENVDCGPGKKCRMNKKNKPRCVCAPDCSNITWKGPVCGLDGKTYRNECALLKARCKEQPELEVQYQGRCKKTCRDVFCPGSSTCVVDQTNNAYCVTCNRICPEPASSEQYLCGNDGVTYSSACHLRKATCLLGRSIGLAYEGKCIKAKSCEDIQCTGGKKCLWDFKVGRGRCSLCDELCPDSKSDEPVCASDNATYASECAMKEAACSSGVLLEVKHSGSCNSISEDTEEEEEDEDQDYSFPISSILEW

[6] = biological target: Fibroblast growth factor 2 (Homo sapiens) (UniProt P09038); assay: basic fibroblast growth factor binding to printed compounds – biochemical, small-molecule microarray, 635/667 nm fluorescence, primary screen (AID 1133); details: FGF2, fluorescence 635/667, higher = more signal
Fibroblast growth factor 2 (Homo sapiens), sequence (P09038 whole entry, looked up): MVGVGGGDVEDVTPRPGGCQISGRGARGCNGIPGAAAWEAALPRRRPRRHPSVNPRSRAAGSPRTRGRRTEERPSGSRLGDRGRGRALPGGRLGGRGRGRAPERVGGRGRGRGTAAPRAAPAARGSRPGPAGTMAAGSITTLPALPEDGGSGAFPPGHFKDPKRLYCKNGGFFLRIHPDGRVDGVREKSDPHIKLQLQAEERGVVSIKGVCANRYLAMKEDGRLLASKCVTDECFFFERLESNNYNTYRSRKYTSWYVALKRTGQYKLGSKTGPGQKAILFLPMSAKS

[7] = JC-1 mitochondrial potential readout, lung cancer cells – cell-based, A549, JC-1 fluorescence, basal, 24 h, 100 nL, profiling panel (AID 1138); details: higher = more signal;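 also: A549 lung adenocarcinoma cells under basal conditions with no added stimulus; test concentration not given here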
Lefty1 = Lefty1 protein binding to printed compounds – biochemical, small-molecule microarray, 635/667 nm fluorescence, primary screen (AID 1139); details: fluorescence 635/667, higher = more signal
[8] = tested on: wheat germ agglutinin (Triticum aestivum), Alexa647-labelled; assay: Alexa647-WGA lectin binding to printed small molecules – biochemical, small-molecule microarray, 635/667 nm fluorescence, artefact control for SMM control-protein annotation, profiling panel (AID 1140); details: WGA-A647 binding, 635 nm fluorescence, higher = more signal;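 also: score merges 667 nm feature emission with signal to noise over triplicate slides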
[9] = biological target: Luciferin 4-monooxygenase (Photinus pyralis) (UniProt P08659); assay: inhibition of purified Photinus pyralis luciferase – biochemical, luminescence, purified enzyme, 2006 set, primary screen (AID 1141); details: purified firefly luciferase, SteadyGlo luminescence, 30 min; higher = more signal, called active from +8 up or from −8 down;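 also: cell-free assay with purified firefly luciferase at 100 ng per well in PBS; test concentration not given here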
Luciferin 4-monooxygenase (Photinus pyralis), sequence (P08659 whole entry, looked up): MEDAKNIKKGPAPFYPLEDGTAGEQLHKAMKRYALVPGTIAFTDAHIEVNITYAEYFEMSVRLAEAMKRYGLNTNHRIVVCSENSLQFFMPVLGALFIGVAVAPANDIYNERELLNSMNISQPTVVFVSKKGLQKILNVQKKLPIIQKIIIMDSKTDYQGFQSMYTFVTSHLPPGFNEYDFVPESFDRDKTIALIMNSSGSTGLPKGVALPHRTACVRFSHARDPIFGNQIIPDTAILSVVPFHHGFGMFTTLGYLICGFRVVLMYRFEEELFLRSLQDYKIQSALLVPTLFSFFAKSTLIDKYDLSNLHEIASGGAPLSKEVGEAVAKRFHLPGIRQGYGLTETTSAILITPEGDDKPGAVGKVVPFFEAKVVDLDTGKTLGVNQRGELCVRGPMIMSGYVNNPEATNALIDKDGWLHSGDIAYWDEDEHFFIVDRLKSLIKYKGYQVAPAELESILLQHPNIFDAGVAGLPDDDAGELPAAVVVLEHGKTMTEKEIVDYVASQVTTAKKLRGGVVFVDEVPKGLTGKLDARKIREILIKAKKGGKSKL

[10] = tested on: Wnt5a (protein binding on small-molecule microarray); assay: small molecules binding Wnt5a protein – biophysical, small-molecule microarray, 635/667 nm fluorescence, primary screen (AID 1142); details: 635 nm fluorescence, higher = more signal;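 also: fluorescence read at 667 nm with signal to noise per printed feature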
[11] = ATP-based viability of Huh7 replicon cells – cell-based, CellTiter-Glo luminescence, basal, 48 h, cytotoxicity control for HCV replication inhibitor project, primary screen (AID 1143); details: higher = more signal, called active from +8 up or from −8 down;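 also: Huh7 hepatoma cells carrying a hepatitis C replication reporter with no stimulus; test concentration not given here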
[12] = Pseudomonas biofilm growth suppression – PAO1 strain, BacTiter-Glo luminescence, LB-PBS, primary screen (AID 1144); details: P. aeruginosa PAO1 biofilm, 12 h, higher = more signal
[13] = basal CRE-LacZ reporter activity in PC12 – cell-based, unstimulated, primary screen (AID 1145); details: no forskolin, luminescence, 4.5 h, higher = more signal, called active from +8 up or from −8 down
[14] = forskolin-driven CRE-LacZ activity in PC12 – cell-based, CRE-LacZ reporter, forskolin-stimulated, primary screen (AID 1146); details: luminescence, 4.5 h, higher = more signal, called active from +8 up or from −8 down;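 also: PC12 cells with 6xCRE LacZ reporter stimulated by forskolin 10 µM; beta-galactosidase reporter signal reflecting CREB driven transcription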
[15] = biological target: Streptavidin (Streptomyces avidinii) (UniProt P22629); assay: compounds binding control protein streptavidin – biophysical, small-molecule microarray, 635/667 nm fluorescence, artefact control for SMM compound annotation, primary screen (AID 1147); details: higher = more signal;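 also: signal reflects streptavidin binding to arrayed compounds as a control protein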
Streptavidin (Streptomyces avidinii), sequence (P22629 whole entry, looked up): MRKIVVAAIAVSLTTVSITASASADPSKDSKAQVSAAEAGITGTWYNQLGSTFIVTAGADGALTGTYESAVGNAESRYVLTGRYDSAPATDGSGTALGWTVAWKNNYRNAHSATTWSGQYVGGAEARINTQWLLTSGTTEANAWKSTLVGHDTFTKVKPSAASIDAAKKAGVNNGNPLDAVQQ

[16] = probe aInhba binding on compound microarray – biochemical, small-molecule microarray, 635/667 nm fluorescence, primary screen (AID 1148); details: higher = more signal;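 also: score merges 667nm spot fluorescence with signal-to-noise for antibody binding to printed compounds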
Torsin-1A (Homo sapiens) [17] = biological target: Torsin-1A (Homo sapiens) (UniProt O14656); assay: TOR1A wild-type binding on microarray – cell lysate, small-molecule microarray, lysate, 635/667 nm, primary screen (AID 1149); details: COS7 hTOR1A-WT lysate, 635 nm fluorescence, higher = more signal
Torsin-1A (Homo sapiens), sequence (O14656 whole entry, looked up): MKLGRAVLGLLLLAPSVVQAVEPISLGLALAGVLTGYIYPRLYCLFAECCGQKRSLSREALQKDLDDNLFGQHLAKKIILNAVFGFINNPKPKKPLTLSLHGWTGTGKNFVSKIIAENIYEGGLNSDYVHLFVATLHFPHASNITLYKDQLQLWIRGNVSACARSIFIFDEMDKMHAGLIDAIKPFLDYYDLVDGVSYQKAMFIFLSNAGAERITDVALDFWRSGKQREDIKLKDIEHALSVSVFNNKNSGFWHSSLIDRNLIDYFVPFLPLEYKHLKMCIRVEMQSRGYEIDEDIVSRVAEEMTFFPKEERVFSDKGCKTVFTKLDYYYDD

Torsin-1A (Homo sapiens) [18] = biological target: Torsin-1A (Homo sapiens) (UniProt O14656); assay: torsin A mutant lysate binding on microarrays – cell lysate, small-molecule microarray, COS7 lysate, 635/667 nm fluorescence, primary screen (AID 1150); details: COS7 hTOR1A mutant lysate, 635 nm fluorescence, higher = more signal;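 also: score pools 667 nm emission and signal to noise measuring lysate protein binding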
[19] = tested on: Sonic hedgehog protein (Shh); assay: Sonic hedgehog microarray binding compounds – biochemical, small-molecule microarray, 635/667 nm fluorescence, primary screen (AID 1151); details: 635 nm fluorescence, higher = more signal;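 also: Shh protein binding to compounds spotted on small-molecule microarray slides; score combines spot fluorescence intensity with signal-to-noise across triplicate slides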

With `O=C1C[C@@H](O)[C@@H](O)[C@@H]2[C@@H]3C(=O)N(C4CCCCC4)C(=O)[C@@H]3CC[C@@H]12` the composite z-score [1] was 0.69, the composite z-score [2] was 0.54 and the composite z-score [3] was -0.0599. The composite z-score [4] was 0.705, the composite z-score [5] was 0.373 and the composite z-score [6] was 0.134. It also gave a z-score [7] of 0.457, a composite z-score (Lefty1) of 0.66 and a composite z-score [8] of 0.282. For the same molecule, the z-score [9] was 0.137 (inactive), the composite z-score [10] was 0.0446 and the z-score [11] was 0.0366 (inactive). For the same molecule, the z-score [12] was 0.749 (inactive), the z-score [13] was -0.0223 (inactive) and the z-score [14] was -0.393 (inactive). The composite z-score [15] was 0.148, the composite z-score [16] was -0.145 and the composite z-score (Torsin-1A (Homo sapiens) [17]) was -0.0977. It also gave a composite z-score (Torsin-1A (Homo sapiens) [18]) of 0.311 and a composite z-score [19] of 0.684.

`COC(=O)CC=C[C@@H](C)[C@@H](C=NOC(C)CN1CCCCc2nc(C)c(C)cc21)OC` (stereo not given in full) gave a composite z-score [1] of 1.4, a composite z-score [2] of 0.981 and a composite z-score [3] of 0.847. For the same molecule, the composite z-score [4] was 0, the composite z-score [5] was 1.14 and the composite z-score [6] was 0.368. It also gave a z-score [7] of 0.855, a composite z-score (Lefty1) of 1.24 and a composite z-score [8] of 0.259. For the same molecule, the z-score [9] was -0.183 (inactive), the composite z-score [10] was 0.263 and the z-score [11] was -0.211 (inactive). For the same molecule, the z-score [12] was 0.763 (inactive), the z-score [13] was 1.41 (inactive) and the z-score [14] was 0.802 (inactive). The composite z-score [15] was 0.405, the composite z-score [16] was -0.239 and the composite z-score (Torsin-1A (Homo sapiens) [17]) was 3.19. The composite z-score (Torsin-1A (Homo sapiens) [18]) was 2.65 and the composite z-score [19] was 1.79.

Work on `CC(C)=NO[C@H](C)c1cn([C@@H]2COC[C@H]2O)nn1` yielded a composite z-score [1] of 0.106, a composite z-score [2] of 0.661 and a composite z-score [3] of 0.335. It also gave a composite z-score [4] of 0.187, a composite z-score [5] of 0.349 and a composite z-score [6] of 0.594. For the same molecule, the z-score [7] was 0.027, the composite z-score (Lefty1) was 0.718 and the composite z-score [8] was -0.038. The z-score [9] was 0.0821 (inactive), the composite z-score [10] was 0.185 and the z-score [11] was 0.495 (inactive). The z-score [12] was -1.16 (inactive), the z-score [13] was 0.099 (inactive) and the z-score [14] was -0.0851 (inactive). It also gave a composite z-score [15] of -0.085, a composite z-score [16] of -0.0963 and a composite z-score (Torsin-1A (Homo sapiens) [17]) of 0.455. It also gave a composite z-score (Torsin-1A (Homo sapiens) [18]) of 0.461 and a composite z-score [19] of 0.477.

`C[C@@H]1CC[C@H]2C(=O)O[C@@H](COc3ccc(C(C)(C)C)cc3)CN2[C@H]1c1ccc(Br)cc1` showed a composite z-score [1] of -0.0988, a composite z-score [2] of -0.153 and a composite z-score [3] of -0.171. For the same molecule, the composite z-score [4] was 0.407, the composite z-score [5] was 0.0252 and the composite z-score [6] was 0.0914. For the same molecule, the z-score [7] was 0.784, the composite z-score (Lefty1) was 0.135 and the composite z-score [8] was 0.0196. The z-score [9] was 0.104 (inactive), the composite z-score [10] was 0.0114 and the z-score [11] was -0.0293 (inactive). For the same molecule, the z-score [12] was 0.0807 (inactive), the z-score [13] was 0.345 (inactive) and the z-score [14] was 0.213 (inactive). The composite z-score [15] was 0.0826, the composite z-score [16] was -0.0523 and the composite z-score (Torsin-1A (Homo sapiens) [17]) was 0.159. The composite z-score (Torsin-1A (Homo sapiens) [18]) was -0.0416 and the composite z-score [19] was 0.526.

For `CCOC(=O)CCN1C(=O)[C@H]2[C@H]3[C@H](O)[C@H](O)CC(=NNC(=O)OCc4ccc(OC)cc4)[C@H]3CC[C@H]2C1=O`, the composite z-score [1] was -0.0305, the composite z-score [2] was 0.568 and the composite z-score [3] was 0.0684. For the same molecule, the composite z-score [4] was 0.446, the composite z-score [5] was -0.0495 and the composite z-score [6] was 0.0077. It also gave a z-score [7] of -0.734, a composite z-score (Lefty1) of 0.161 and a composite z-score [8] of 0.282. The z-score [9] was 0.624 (inactive), the composite z-score [10] was -0.169 and the z-score [11] was -0.401 (inactive). For the same molecule, the z-score [12] was 0.136 (inactive), the z-score [13] was 0.523 (inactive) and the z-score [14] was -0.139 (inactive). It also gave a composite z-score [15] of -0.0807, a composite z-score [16] of -0.257 and a composite z-score (Torsin-1A (Homo sapiens) [17]) of 0.306. The composite z-score (Torsin-1A (Homo sapiens) [18]) was 0.111 and the composite z-score [19] was 0.236.
